Out of some 2,400 compounds screened, about 40 (2%) were called active. A selection follows. Unmarked numbers belong to inactive results. No stated cut-off is given here; in the data, active means activation above about 37%; inactive means the rest.

Sequence of Trace amine-associated receptor 1 (Homo sapiens) (Q96RJ0 whole entry, looked up): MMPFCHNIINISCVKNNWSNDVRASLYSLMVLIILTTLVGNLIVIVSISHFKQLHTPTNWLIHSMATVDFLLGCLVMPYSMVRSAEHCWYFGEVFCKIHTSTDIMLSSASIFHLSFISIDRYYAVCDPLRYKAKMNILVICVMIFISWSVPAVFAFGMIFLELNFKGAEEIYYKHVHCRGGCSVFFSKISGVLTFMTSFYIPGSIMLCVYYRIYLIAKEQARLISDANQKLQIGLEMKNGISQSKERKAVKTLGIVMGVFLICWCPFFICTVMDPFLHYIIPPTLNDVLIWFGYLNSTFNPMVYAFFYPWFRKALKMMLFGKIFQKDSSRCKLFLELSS

The test addresses Trace amine-associated receptor 1 (Homo sapiens) (UniProt Q96RJ0). Description: TAAR1 activation by candidate antagonists – cell-based, fluorescence, counter-screen for TAAR1 antagonist project (AID 651955).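 Further: CHO cells stably expressing TAAR1 with calcium dye readout; 0% = DMSO vehicle and 100% = full agonist response.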 The note with it: hTAAR1 cell line, agonist mode, at 3 µM, hits give high values. In general terms: Counterscreens check selectivity or assay interference.
As to `Cc1ccc2c(c1)N(CC(=O)NCCc1ccc(Cl)cc1)C(=O)c1cccnc1O2`, the activation is 5.11%.
The value for `Cc1ccccc1NC(=O)Cc1nc(COC(=O)C(C)(C)Oc2ccc(Cl)cc2)cs1` was 10.5%; that for `Cc1ccc(NC(=O)c2ccc(CSc3ncnc4nc[nH]c34)cc2)c(C)c1` was 3.79%; that for `CCNS(=O)(=O)c1ccc(CCC(=O)N2CCN(c3cc(Cl)ccc3C)CC2)cc1` was 17.4%.
Then `Cc1ccccc1OCC(=O)Nc1ccc(N2CCN(C(=O)C(C)C)CC2)c(Cl)c1`, with 10.6%; and `COc1ccc(C(=O)Nc2ccccc2C(=O)N/N=C/c2ccc(O)c(OC)c2)cc1`, with 8.37%; and `COC(=O)[C@@]1(Sc2ccc(C)cc2)CC(=O)N(c2cccc(SC)c2)[C@@H]1c1ccccc1`, with 9.64%.
Turning to `C=CCc1cc(S(=O)(=O)c2ccc(O)c(CC=C)c2)ccc1O`, the activation was 9.65%.
For `O=C(NCC1CCCO1)c1cc2c([nH]c3ccccc32)c(-c2ccc(F)cc2)n1` (configuration not stated), the activation was 3.66%.
Take `Cc1nn(-c2ccccc2)c(C)c1NC(=O)COC(=O)c1cc(Cl)ccc1O`: the activation is 10.5%.
On to `Oc1ccc(/C=N/Nc2nc(-c3ccccc3F)nc3ccccc23)c(O)c1`, for which the activation was 9.34%.
`COc1ccc(-c2cc(C(=O)N(C)Cc3ccc(OC)c(OC)c3OC)c3ccccc3n2)cc1OC`: the activation was 8.62%.
Consider `COc1ccc(-c2nn(-c3ccccc3)cc2C(=O)Nc2nccs2)cc1OC`, for which the activation is 7.13%.
Then `COc1ccc(C(=O)Oc2ccc(-c3nnco3)cc2)cc1S(=O)(=O)N1CCOCC1`, with 11%; and `CCN=C1SC(CC(=O)Nc2ccc(C)cc2)C(=O)N1CC` (configuration not stated), with 12.6%; and `O=C(COC(=O)c1ccccc1SCC(=O)N1CCCC1)Nc1ccccc1OC(F)F`, with 7.54%.
In the case of `Cc1ccc(C)c(N2CCN(C(=O)CCCCCn3c(=S)[nH]c4ccc(N5CCOCC5)cc4c3=O)CC2)c1`, the activation was 6.46%.
With `CSc1nc(-c2ccccc2)nc(C(Cl)Cl)n1`, the activation is 2.73%.
As to `Cc1cccc(NC(=O)c2ccc(COc3ccccc3[N+](=O)[O-])o2)n1`, the activation is 1.12%.
The value for `Cc1nc(N2CCN(c3ccccn3)CC2)c2c(C)c(C(=O)Nc3ccc(F)cc3)sc2n1` was 5.28%.
Then `Clc1ccc(Nc2ncnc3c2nnn3Cc2ccccc2)cc1`, with 6.12%.
`O=C(COC(=O)c1c2c(nc3ccccc13)CCCC2)c1ccc(Br)s1`: the activation was 0.2%.
In the case of `C[C@@H]1CN([C@@H](C)CO)S(=O)(=O)c2ccc(C#Cc3cccc(F)c3)cc2O[C@H]1CN(C)S(=O)(=O)c1cn(C)cn1`, the activation is 9.74%.
Then `CC(=O)N1CCN(C(=O)c2cc(-c3ccc(Cl)s3)nc3ccccc23)CC1`, with 13%; and `Cc1cc(C(C)(C)C)oc1C(=O)N(CC(=O)NC1CCCC1)Cc1ccc(Cl)cc1`, with 34.2%; and `CC(=O)Nc1ccc(NC(=O)COC(=O)C2CCC(C(C)(C)C)CC2)cc1` (configuration not stated), with 23.7%.
Take `Cc1cccc(NC(=O)c2nc[nH]c2C(=O)NCC(=O)OCc2ccccc2)c1`: the activation is 3.94%.
Then `COc1ccc(Cl)cc1NC(=O)CCS(=O)(=O)c1cc2c(cc1C)NC(=O)CO2`, with 7.53%; and `CC(=O)OCCN(CCCn1c(-c2ccncc2)nc2ccccc21)c1nc(-c2ccc(C)cc2)cs1`, with 2.91%; and `CCOC(=O)C1C(c2ccc(OC)c(OC)c2)c2c([nH][nH]c2=O)CC1(C)O` (configuration not stated), with 3.71%.
The value for `COC(=O)c1sccc1NC(=O)c1cc(OC)c(OC)c(OC)c1` was 6.39%; that for `CC(=O)n1cc([C@H]2C=C(C(=O)N3CCOCC3)O[C@@H](OCc3ccc(CO)cc3)C2)c2ccccc21` was 9.37%.
